Only a selection was taken, and hits are over-represented in it overall.
GluA2 TARP mod – modulates AMPAR-stargazin complexes | AID 1259245 | calls only at 30 µM | HEK293 GluA2+stargazin, membrane potential dye (FDSS), glutamate EC50; hits were called plate by plate, in both directions | actives 3.5% (n = 40,000);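 active = any of four per-well response measures lying three or more SD from its plate-wide compound average, in either direction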
Target sequence (O88602 whole entry, looked up): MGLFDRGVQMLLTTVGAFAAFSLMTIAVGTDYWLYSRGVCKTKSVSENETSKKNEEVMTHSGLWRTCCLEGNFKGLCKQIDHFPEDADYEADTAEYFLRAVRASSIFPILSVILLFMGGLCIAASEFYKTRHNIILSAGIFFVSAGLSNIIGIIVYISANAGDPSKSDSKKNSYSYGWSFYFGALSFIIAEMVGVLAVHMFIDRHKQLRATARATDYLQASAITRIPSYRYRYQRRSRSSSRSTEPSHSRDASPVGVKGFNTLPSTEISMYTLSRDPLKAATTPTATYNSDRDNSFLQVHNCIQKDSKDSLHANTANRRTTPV
Target sequence (P19491 whole entry, looked up): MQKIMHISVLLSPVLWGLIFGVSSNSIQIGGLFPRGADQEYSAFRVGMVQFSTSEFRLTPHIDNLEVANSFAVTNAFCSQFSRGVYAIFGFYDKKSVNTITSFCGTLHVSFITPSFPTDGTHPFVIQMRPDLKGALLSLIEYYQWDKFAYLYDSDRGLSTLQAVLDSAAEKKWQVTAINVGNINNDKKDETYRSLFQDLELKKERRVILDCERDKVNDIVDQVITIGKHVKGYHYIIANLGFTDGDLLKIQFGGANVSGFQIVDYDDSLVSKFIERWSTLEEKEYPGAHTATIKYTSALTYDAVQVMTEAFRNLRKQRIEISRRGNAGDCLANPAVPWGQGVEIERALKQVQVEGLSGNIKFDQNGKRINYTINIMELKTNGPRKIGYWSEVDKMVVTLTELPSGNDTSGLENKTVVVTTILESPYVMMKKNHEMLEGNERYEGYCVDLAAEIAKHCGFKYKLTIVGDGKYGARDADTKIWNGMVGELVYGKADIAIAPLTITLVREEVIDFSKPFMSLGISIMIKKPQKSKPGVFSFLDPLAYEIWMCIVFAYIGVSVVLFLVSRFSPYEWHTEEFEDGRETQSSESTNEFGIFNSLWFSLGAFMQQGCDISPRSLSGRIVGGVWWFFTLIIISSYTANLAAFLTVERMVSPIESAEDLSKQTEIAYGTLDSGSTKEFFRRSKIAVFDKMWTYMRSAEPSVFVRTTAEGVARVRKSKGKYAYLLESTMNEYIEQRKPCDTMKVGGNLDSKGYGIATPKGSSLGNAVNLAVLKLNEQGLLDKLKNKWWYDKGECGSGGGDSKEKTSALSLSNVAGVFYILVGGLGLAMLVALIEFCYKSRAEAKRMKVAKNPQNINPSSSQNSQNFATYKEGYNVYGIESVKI
GIRK2 activator – GIRK2 channel activators by thallium flux; HEK293 GIRK2/NPY4 cells, thallium flux fluorescence; activation (% efficacy), % for hits at 37.5 µM; 34,000 tested, under 10 active; AID 1259324;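 active = primary screen hit, no activity in plain HEK293 cells, and in GIRK2-only cells above 5% efficacy rising with concentration; inactive = the rest, including fluorescent compounds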;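 note: efficacy is normalized control-subtracted fluorescence 15 s after thallium addition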
Calls only; - = inactive; . = not tested or not shown; + = active, no number.

SMILES | GluA2 TARP mod | GIRK2 activator
O=C(NCCc1ccccc1)NC1(c2nc(-c3ccsc3)no2)CCCCC1 | - | -
COc1ccc(-c2noc(CSc3nc4ccccc4c(=O)n3Cc3ccco3)n2)cc1OC | + | .
COc1ccc(-c2nnc3ccc(OCCNC(=O)Nc4cccs4)nn23)cc1OC | + | -
C=CCN1C(=O)SC(CC(=O)Nc2ccc([N+](=O)[O-])cc2)C1=O (stereo not given) | + | -
CC(=O)c1cccc(NC(=O)c2ccc(=O)n(Cc3cccc([N+](=O)[O-])c3)c2)c1 | + | -
O=C(NC1CCCCC1)C(=O)N1CCN(Cc2ccc3c(c2)OCO3)CC1 | - | .
O=C(CCc1ccccc1)NCCC(O)c1ccccc1 (stereo not given) | + | -
COc1ccc(N(CC(O)CNCCC(C)C)S(=O)(=O)c2ccc(C)cc2)cc1 (stereo not given) | + | .
Cc1ccc(CC(=O)Nc2nnc(CSc3ccccc3)o2)c(C)c1 | - | -
Cc1cccc(-n2ncc3c(=O)n(CC(=O)N4CCc5ccccc54)cnc32)c1C | - | .
Cc1ccc(Nc2ccc(NC(=O)c3ccc4c(c3)OCO4)cc2)nn1 | - | -
CCCCn1c(NCCCN2CCOCC2)nc2c1c(=O)[nH]c(=O)n2C | - | -
COc1ccc(Cl)cc1-n1nnc(C(=O)NCC2CCCO2)c1C (stereo not given) | - | .
O=C(C1COCC(=O)N1Cc1ccccc1)N1CCN(c2cccc(Cl)c2)CC1 (stereo not given) | + | -
Cc1cc(N(C)C)nc(Nc2ccc(NC(=O)c3ccc4c(c3)OCO4)cc2)n1 | + | .
COc1ccc(Br)cc1S(=O)(=O)N1CCCCCC1 | + | .
COc1cccc(NC(=O)C(C)Sc2nnnn2-c2ccccc2C)c1 (stereo not given) | - | .
O=C(NC1CC1)N1CCC(c2ccccc2)C1 (stereo not given) | - | .
CC(=O)Nc1ccc(C(=O)NCCN)cc1 | - | .
O=C(CCCn1nc(-c2ccc(Cl)cc2)ccc1=O)Nc1ccc2c(c1)OCCO2 | + | -
CSc1cccc(NC(=O)Cn2cc(-c3nc(-c4ccc(C)cc4)no3)c(=O)c3ccc(C)nc32)c1 | - | -
Cc1cc(C)c(S(=O)(=O)N2CCN(c3cccc(C)c3C)CC2)c(C)c1 | + | .
C=CCN1CC(c2nc3ccccc3n2Cc2ccccc2C)CC1=O (stereo not given) | - | .
CCN(C(=S)NC(=O)c1ccccc1I)c1ccccc1 | - | .
COc1cc(OC)cc(C(=O)Nc2nnc(-c3ccc(C)cc3C)o2)c1 | + | .
SMILES | GluA2 TARP mod | GIRK2 activator
Cc1cc(-c2nnc(NC(=O)c3cccc(C(F)(F)F)c3)o2)nn1C | - | -
CC(=O)c1cccc(NC(=O)c2cc(-c3ccccc3Cl)oc2C)c1 | - | .
CC(C)S(=O)(=O)c1ccc(CC(=O)N2CCC(c3ccsc3)CC2)cc1 | + | -
O=c1c2ccccc2nc(SCc2nc(-c3cccc(Cl)c3)no2)n1Cc1ccco1 | - | .
CN(C1CCCC1)S(=O)(=O)c1ccc(C(=O)Nc2nc3ccccc3s2)cc1 | - | .
O=C(NCC1CCN(C(=O)COc2ccccc2)CC1)Nc1ccccc1F | - | -
Cc1cn2c3c(=O)[nH]c(=O)n(C)c3nc2n1CCCN1CCOCC1 | + | -
CN(C)c1ccc(C(=O)Nc2nnc(-c3cccs3)o2)cc1 | + | .
O=S(=O)(c1ccccc1)N1CCN(c2ccc(Nc3ccncc3)nn2)CC1 | - | -
COc1cc([N+](=O)[O-])ccc1NC(=O)c1ccc(=O)n(Cc2ccccc2F)c1 | + | -
O=C(Nc1cccc(N2CCCCC2=O)c1)C1c2ccccc2Oc2ccccc21 | - | -
Cc1ccc(S(=O)(=O)NCC(O)c2ccc(C(F)(F)F)cc2)s1 (stereo not given) | - | -
COc1cc([N+](=O)[O-])ccc1NC(=O)c1ccc(=O)n(Cc2cccc(C(F)(F)F)c2)c1 | - | -
O=c1ccc(-c2ccco2)nn1CCCNS(=O)(=O)c1ccc2c(c1)CCCC2 | + | -
CCOC(=O)N1CCc2nc(NC(=O)C3CCCN(S(C)(=O)=O)C3)sc2C1 (stereo not given) | - | -
Cc1ccc(Cn2c(C3CC(=O)N(c4cccc(C)c4)C3)nc3ccccc32)cc1 (stereo not given) | - | .
C=CCN1C(=O)SC(CC(=O)Nc2ccc(C(=O)OC)cc2)C1=O (stereo not given) | - | -
COc1ccc(-c2noc(C3CCN(S(=O)(=O)c4ccc(Cl)cc4)CC3)n2)cc1 | - | -
COc1ccc(S(=O)(=O)CCCC(=O)N2CCN(c3nc4cc(C)cc(C)c4s3)CC2)cc1 | - | .
COc1ccc(-c2nc(CSc3n[nH]c(=O)c4cc(-c5ccco5)nn34)c(C)o2)c(OC)c1 | . | -
CC(C)C(=O)Nc1cc(C(=O)N2CCOCC2)cn(C)c1=O | - | .
Cc1ccc(S(=O)(=O)c2c(C)nn(C(C)(C)C)c2OC(=O)c2cccc(C)c2)cc1 | - | .
Cc1cc(C(=O)N(Cc2ccco2)c2nc3c(C)cc(Cl)cc3s2)on1 | - | -
O=C(c1ccc(S(=O)(=O)N2CCOCC2)cc1)N(C(=O)N1CCCCC1)c1cccc(Cl)c1 | + | -
CSc1ccccc1C(=O)N1CCC(c2cccs2)CC1 | + | -
SMILES | GluA2 TARP mod | GIRK2 activator
CCOc1ccc(CC(=O)Nc2ccc3c(c2)N(S(=O)(=O)c2ccccc2)CCC3)cc1 | - | .
Cc1cc(-c2nnc(NC(=O)c3ccc(SC(C)C)cc3)o2)nn1C | - | -
CCCC(=O)Nc1ccc(S(=O)(=O)N2CCN(c3ccc4nncn4n3)CC2)cc1 | + | -
Cc1cc(C)c2c(n1)nn1c(NCCc3ccccc3)cc(C)nc21 | - | -
COc1ccc(Cn2c(C)nc3c(c(=O)c4ccccc4n3C)c2=O)cc1 | + | .
COc1ccc(CCNC(=O)Nc2ccc3c(c2)N(S(=O)(=O)c2ccccc2)CCC3)cc1 | + | .
Cc1ccc2nc3c(cc(C(=O)NCCN4CCOCC4)n3C)c(=O)n2c1 | - | -
Cc1ccc(N2C(=O)N(CC(=O)N3CCCCCC3)c3ccccc3S2(=O)=O)cc1 | - | .
COc1ccc(NS(=O)(=O)c2cccc(C)c2)cc1N1CCCCC1=O | - | -
Cc1ccnc(NC(=O)NCCCSc2nccc(C)n2)n1 | - | -
CCOC(CNC(=O)C(=O)Nc1ccc(N2CCCS2(=O)=O)cc1)OCC | - | .
Cc1ccc(OCC(=O)NCC(c2cccc3ccccc23)N2CCOCC2)cc1 (stereo not given) | - | -
COc1ccc(OC)c(C(=O)CSc2nccn(-c3cccc(F)c3)c2=O)c1 | - | .
Cc1cc(OCCn2c(C(C)NC(=O)c3ccco3)nc3ccccc32)ccc1Cl (stereo not given) | . | -
COc1ccc(CCNC(=O)CC2CCCCN2S(=O)(=O)c2ccc(F)cc2)cc1 (stereo not given) | + | .
CC(C)(C)c1ccc(C(=O)NCCn2nc(-n3cccn3)ccc2=O)cc1 | . | -
O=C(NCC1CCN(Cc2ccccc2)CC1)C(=O)Nc1ccc2c(c1)OCO2 | + | -
CCCNC(=O)Cn1nc2c(c1NC(=O)CSCc1ccccc1)CSC2 | - | -
COCCN1CCC(CNC(=O)COc2ccccc2)CC1 | . | -

Bioassay records as filed in PubChem.
